# From PubChem BioAssay AID504648 (National Center for Advancing Translational Sciences (NCATS), 2011)
# Hit rate of the full screen: of about 390,000 compounds, about 610 (0.16%) were called active. About 4% were inconclusive and are not listed. This is one part of a sample in which actives are shown more often than they occur. A number with no mark means an inactive call. Calls follow the shape of the dose curve; as a rule, active = well fitted inhibition curve with a large enough effect; inconclusive = small, poorly fitted or top-dose-only effect, or effect the other way, or another doubt; inactive = no such curve, though single readings can be large or run the other way.
# Assay: Nrf2 qHTS screen for inhibitors: counterscreen for cytotoxicity
# Conditions: A549 ARE-Fluc cells, CellTiter-Fluor viability, 18-24 h; series mostly up to 46 µM; activity change, negative = cytotoxicity: at the top concentration
# Source text: NIH Molecular Libraries Probe Production Network [MLPCN]
# NIH Chemical Genomics Center [NCGC]
# Assay Provider: Shyam Biswal, Johns Hopkins University
# Nrf2 is a transcription factor that maintains cellular redox homoestasis and protects cells from xenobiotics. Nrf2 binds to the antioxidant response element (ARE) to induce gene expression of a broad spectrum of genes that encode for antioxidants. […] Finding a small molecule that act as an inhibitor of Nrf2 function would represent a novel therapeutic target that could lead to improvement in survival of patients undergoing chemo- and/or radio- therapy.
# So here we implemented a counterscreen to weed out the cytotoxic compounds.
# 1. Shibata, T., et al., Genetic Alteration of Keap1 Confers Constitutive Nrf2 Activation and Resistance to Chemotherapy in Gallbladder Cancer. Gastroenterology, 2008.
# 2. Sjoblom, T., et al., The consensus coding sequences of human breast and colorectal cancers. Science, 2006. 314(5797): p. 268-74.
# NCGC Assay Protocol Summary:
# A concentration-response assay was performed with A549 ARE_Fluc cells which are suspended in 5% FBS OPTI-MEM. Five uL were dispensed into 1536-well white TC-treated plate using the Kalypsys dispenser to achieve a density of 5000 cells/well in all columns except column 1. The plate is incubated at 37deg C at 5% CO2 for 2 hours before 23 nL of compounds are added with the Kalypsys pin tool equipped with a 1,536-pin array containing 10-nL slotted pins (FP1S10, 0.457-mm diameter, 50.8 mm long; V&P Scientific). The control compounds Budesonide and Staurosporine are both added at a concentration of 2mM and Budesonide is also added as a 1:10 titration, starting at 200uM, to achieve dose-response. After an 18-24 hour incubation at 37deg C at 5% CO2, 5ul of medium is added to column 1. Afterwards 1ul of 5x of CellTiter-Fluor (Promega) is added to every well. The plate is then incubated at 37deg C at 5% CO2 for 30 minutes before they are read on the ViewLux (Perkin Elmer) for a fluorescent read Ex=405(10)/Em=525(10) for a 3 second exposure, 2x binning, and high gain. Then 3 uL of 3x BugLite is dispensed into all wells and the plate is incubated at ambient room temperature for 15 minutes. Afterwards another ViewLux read is performed using the clear filter to get a luminescent read with the settings of 40 second exposure, 2x binning, and high gain. Cytotoxicity is assessed through the first fluorescent read and then biochemical activity against Nrf2 is measured in the luminescent read.
# % is scaled to controls: 0 for no effect and ±100 for the full control effect; potency is read from the fitted curve at half-maximal effect.
SMILES,"activity change, negative = cytotoxicity",Potency
O=C(NCc1nnc(C(=O)Nc2ccc(C(F)(F)F)cc2Cl)o1)c1ccccc1,-5.57%,
O=C1C(F)N([S+](=O)([O-])c2ccc3c(c2)OCCO3)CCN1[S+](=O)([O-])c1c(F)cccc1F (centres undefined),1.53%,
COc1ccc2c(c1OC)C(=O)OC2Nc1nc(-c2ccccc2)cs1 (centres undefined),,20.6 µM (active)
O=C(NC(c1ccco1)c1cc(Cl)c2cccnc2c1O)c1ccccc1 (centres undefined),-0.714%,
O=C1Nc2ccc(Br)cc2/C1=N/N=C/C1=C(N2CCOCC2)C(=C\c2ccccc2)/CC1,,18.4 µM (active)
O=C1C2C(c3ccccc3)CC=CC2C(c2ccoc2)N1Cc1ccccc1 (centres undefined),-12.7%,
CCCn1c2ccccc2c2cnn(CC(=O)N3CCCC(C(=O)OCC)C3)c(=O)c21 (centres undefined),11%,
CCOc1ccc(-c2n[nH]c3c2C(c2ccccc2OC)N(c2ccc(Br)cc2)C3=O)cc1 (centres undefined),-27.1%,
C/C(=N/NC(=O)CSc1ccccn1)c1ccc([N+](=O)[O-])cc1,-8.17%,
O=C1CSC2(C(=O)N(Cc3ccccc3)c3ccccc32)N1c1cccc(F)c1 (centres undefined),-6.81%,
CN=C1C=C/C(=N/N=c2\ccn(O)cc2C)C=C1C,,16.4 µM (active)
Cc1ccc(NC(=S)N2CCN(c3ncccn3)CC2)cc1C,7.48%,
O=C(COc1ccccc1)Nc1ccc(N2CCN(C(=O)c3cccs3)CC2)cc1,-1.48%,
CCOc1cc(C2C(C(=O)Nc3ccc(OC)cc3)=C(C)Nc3nc(SC)nn32)ccc1O (centres undefined),-7.86%,
CCN1CCN(CCCNC(=O)c2ccc3c(c2)sc2nc(-c4ccc(OC)cc4)cn23)CC1,,inactive
COc1ccc(CN2CCC(=O)c3ccccc3S2(=O)=O)cc1,0.19%,
O=C(/C=C/c1ccc([N+](=O)[O-])o1)NNC(=O)c1ccc(F)cc1,,14.6 µM (active)
COc1ccc(C(CCN2CCOCC2)c2c(OC)cc(OC)c3c2OC(=O)CC3c2ccc(OC)cc2)cc1 (centres undefined),-15.8%,
CCOc1ccc(Br)cc1CSC(=N)N,,20.6 µM (active)
Cn1nnnc1Sc1ncnc2scc(-c3ccccc3[N+](=O)[O-])c12,-8.01%,
COc1ccc(Cn2c(=O)[nH]c3cc(C(=O)N4CCN(C(=O)c5ccco5)CC4)ccc3c2=O)cc1,0.466%,
Cc1cc(Nc2cccc(C(F)(F)F)c2)nc2ccc(NC(=O)c3ccc(=O)[nH]c3)cc12,-1.16%,
Cc1cc(C)c(NC(=O)Cn2c(SCC(=O)NCc3ccccc3)nc3ccccc32)c(C)c1,-9.69%,
CCN(CC)/[N+]([O-])=N/Oc1cc(O/[N+]([O-])=N/N2CCCC2CO)c([N+](=O)[O-])cc1[N+](=O)[O-] (centres undefined),-4.52%,

SMILES,"activity change, negative = cytotoxicity",Potency
CCOc1ccc(Br)cc1S(=O)(=O)Nc1cccc(S(=O)(=O)N(CC)CC)c1,0.746%,
Cc1cc(C)n2ncc(C(=O)N3CCCC3)c2n1,1.39%,
C=C1CCN(Cc2ccc(OC)cc2)S(=O)(=O)c2ccccc21,1.54%,
COc1ccc(-c2ccc(OC)c(C3C4C=CCC(C)C4C(=O)N3Cc3ccccc3)c2)cc1C (centres undefined),9.58%,
CCN(CC)C(=O)CSc1nc2ccsc2c(=O)n1Cc1ccccc1Cl,-0.0336%,
Cc1ccc(-c2nc(CS(=O)(=O)CC(=O)NCc3ccccc3Cl)c(C)o2)cc1,-3.48%,
CCC(C)Nc1oc(-c2ccc(COc3ccc(Cl)cc3)o2)nc1C#N (centres undefined),-11.5%,
Cc1ccc(C)c(N2CCN(C(=O)Cn3nc(C)c4sc5ccccc5c4c3=O)CC2)c1,-0.191%,
Cc1noc(C)c1-c1ccc2ncnc(NCc3ccc(F)c(F)c3)c2c1,4.64%,
COc1ccc(C(=O)NC(=S)N2CCNC(=O)C2CC(=O)OC(C)C)cc1 (centres undefined),-0.593%,
NS(=O)(=O)c1ccc(-c2ccc(/C=C3\SC(=O)NC3=O)o2)cc1,,11.6 µM (active)
COc1ccc(C2=NC(c3ccncc3)=Nc3ccc(Br)cc3N2)cc1,4.44%,
Cc1ccc(S(=O)(=O)Nc2ccccc2CNc2c(C)n(C)n(-c3ccccc3)c2=O)cc1,3.84%,
CC1CCCCN1CC(=O)N1CCCc2c1c(=O)oc1ccc(OCc3ccccc3)cc21 (centres undefined),-12%,
Cc1ccc(S(=O)(=O)NC(N)=NCCC[C@@H](NC(=O)CNC(=O)c2ccccc2)C(=O)Nc2cc(C(F)(F)F)ccc2Cl)cc1,-0.65%,
O=C1CCCC2=C1[C@@]1(CCC(c3ccccc3)C1)N=C(Nc1nc3ccccc3o1)N2 (some centres undefined),,inactive
O=C(CNC(=O)c1ccc(Cl)cc1Cl)OC(C(=O)Nc1cc(C(F)(F)F)ccc1Cl)c1ccccc1 (centres undefined),4.24%,
CCOc1cc(-c2nnc(SCC(=O)NC3CCCC3)nc2-c2ccc(OC)c(OCC)c2)ccc1OC,0.646%,
O=C1C[C@@H](c2ccc3ccccc3c2)N1S(=O)(=O)c1ccccc1[N+](=O)[O-],-3.21%,
O=C(c1ccc2c(=O)n(Cc3ccco3)c(=S)[nH]c2c1)N1CCCC1,-3.84%,
COc1cccc2c1C(=O)c1c(O)c3c(c(O)c1C2=O)CC(O)(C(C)=NNC(=O)c1ccc(Cl)c(Cl)c1)CC3OC1CC(N)C(O)C(C)O1 (centres undefined),,11.6 µM (active)
O=C(NNC(=O)c1cccc(S(=O)(=O)Nc2ccc(Cl)cc2)c1)c1ccc(=O)[nH]c1,7.7%,
COc1cccc(C2CC(c3ccccc3)=NN2S(=O)(=O)c2ccccc2)c1OC (centres undefined),-2.21%,
CC1CC(=NNC(=O)C2COc3ccccc3O2)CC(C)(C)C1 (centres undefined),-3.44%,

SMILES,"activity change, negative = cytotoxicity",Potency
COC(=O)CCc1ccccc1S(=O)(=O)N(CCC(=O)OC)Cc1ccccc1,-2.64%,
Cc1nc(N2CCOCC2)c2c(C(=O)NCc3cccc(Cl)c3)c(C)oc2n1,7.13%,
Cc1ccc(NC(=O)c2cc(S(=O)(=O)NCCC3=CCCCC3)ccc2F)cc1C,-27.7%,
Cc1ccc(S(=O)(=O)N2CCN(c3nc(-n4cnc5ccccc54)nc4ccccc34)CC2)cc1,0.928%,
COc1ccc(C2Nc3ccccc3C(=O)N2Cc2ccccc2)cc1COc1ccc(C(N)=O)cc1 (centres undefined),-12.4%,
COc1ccc(C2Nc3cccc(OC)c3C(=O)N2Cc2ccccc2)cc1COc1ccc(NC(C)=O)cc1 (centres undefined),-12.8%,
CCO/C=C1\C(=O)N(c2ccc(OCC)cc2)C(=O)c2ccccc21,1.75%,
Cc1cc(C)n2ncc(C(=O)Nc3cccc(C#N)c3)c2n1,-5.38% [at 9.26 µM],
COc1cc(F)c(S(=O)(=O)N2CCCN(S(=O)(=O)c3ccc(N)cc3)CC2)c(F)c1,-0.59%,
O=[S+]([O-])(c1ccc(OC(F)(F)F)cc1)N1CCN([S+](=O)([O-])c2ccc3c(c2)OCCO3)CC1,-2.24%,
COC(=O)c1ccc(OC)c(Cn2c(=O)n(Cc3ccccc3)c(=O)c3c2c2cc(OC)ccc2n3C)c1,2.6%,
C/C(Cc1ccccc1)=N\NC(=O)CNC(=O)c1ccccc1Cl,0.489%,
O=C1CN(Cc2ccccc2)S(=O)(=O)c2ccccc21,-6.44%,
COc1ccccc1CNc1ccc(-c2nc(-c3ccccc3C)no2)cc1[N+](=O)[O-],-0.21%,
COc1cc(NC(=O)c2[nH]cnc2C(N)=O)cc(C(=O)Nc2cccc(C(F)(F)F)c2)c1,,20.6 µM (active)
CC(C)c1ccc(/C=C/C(=O)NCCCN2CCOCC2)cc1,,inactive
COc1cc(/C=N/NC(=O)Nc2ccccc2)ccc1OCCOc1ccccc1C,,5.8 µM (active)
COc1ccc(NC(=O)CSc2nc3ccccc3n2CC(=O)N2CCCCC2C)cc1 (centres undefined),2.61%,
CCCS(=O)(=O)Nc1cccc(-c2cn3ccsc3n2)c1,-0.488%,
CCOc1ccc(N=Cc2c(O)n(-c3cccc(C)n3)c(=O)c3ccccc23)cc1,,18.4 µM (active)
N#CN1CCC(NC(=O)c2ccc(F)cc2)CC1,0.665%,
O=C(CSc1nnc(-c2ccccc2F)o1)Nc1cccc(C(F)(F)F)c1,0.119%,
CCOc1ccc(CNCc2c(C(=O)O)c(C)n(Cc3cccc(OC)c3)c2C)cc1OC,0.69%,
CC(=O)Nc1cc(C(=O)NCc2ccc(F)cc2)ccc1Sc1ccc(F)cc1,-2.42%,

SMILES,"activity change, negative = cytotoxicity",Potency
Cc1onc(-c2ccc(F)cc2F)c1C(=O)Nc1cccc(C(F)(F)F)c1,2.97%,
O=C(O)C1CC=CC2CCN(C3CCCCC3)C(=O)C21 (centres undefined),-2.71%,
COc1ccc(S(=O)(=O)N2CCCC(C(=O)Nc3ccc(NC(=O)c4ccccn4)cc3)C2)cc1 (centres undefined),-6.09%,
COc1ccc2c(Sc3ccc(C)cc3)c(C(=O)NC(C)c3ccccc3)[nH]c2c1 (centres undefined),-1.33%,
C/C(=N\NC(=O)Cc1ccc(Cl)cc1)c1ccccn1,,2.31 µM (active)
Cc1ccc(CNC(=O)C2(C(F)(F)F)C/C(=C\CCO)CCCO2)o1 (centres undefined),-0.0353%,
CC[n+]1cc(C)ccc1/C=C/c1ccc(N(C)C)cc1,,9.2 µM (active)
CCn1cc(/C=C2/SC(=S)NC2=O)c(C)n1,,18.4 µM (active)
Cc1ccc(-c2nc(SCc3ccc(Br)cc3)n3[nH]c(=O)cc3n2)cc1,12.3%,
CCOC(=O)CNC(=O)c1cc2c(=O)n3cccc(C)c3nc2s1,-10.8%,
CCN1/C(=C\c2ccc3ccccc3[n+]2CC)Sc2cc(C)ccc21,,23.1 µM (active)
CCCCCCC1(C)NC(c2ccc3c(c2)OCO3)=CC(c2ccccc2O)N1 (centres undefined),1.15%,
CNC(=O)[C@]1(C(F)(F)F)C[C@H](CCc2ccccc2)CCCO1,6.94%,
CC(=O)Nc1ccc(C(=O)Nc2cccc(S(=O)(=O)NC3=NCCC3)c2)cc1,-0.73%,
CCCN1CCC(=O)N(C(CSc2ccc(C)cc2)Cc2ccccc2)CC1 (centres undefined),-3.4%,
CC(/C=C/c1ccco1)=N/NC(=O)C1COc2ccccc2O1 (centres undefined),-13.5%,
CCc1ccc(NC(=O)N2CCN(C(=O)c3nsc4ccccc34)CC2)cc1,-8.29%,
N#CN1CCC(NS(=O)(=O)c2cccc(F)c2)C1 (centres undefined),2.73%,
O=C1CCc2cc(S(=O)(=O)Nc3cccc(Oc4ccccc4)c3)ccc2N1,-8.7%,
CSc1ncc(Cl)c(C(=O)Nc2ccc(S(=O)(=O)N3CCCC(C)C3)cc2)n1 (centres undefined),-5.22%,
Cc1ccc(F)c(NC(=O)CCOc2ccccc2C)c1,4.07%,
CNC(=O)CN1C(=O)c2cccnc2Sc2ccccc21,14.5%,
